PPC-1+TRAIL kill = kills PPC-1 cancer cells in the presence of TRAIL | PPC-1 cells + TRAIL, ATPLite viability luminescence | cell killing (% activity), % at 4 µM or 5 µM | 220,000 tested, 0.41% active;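 active = cell killing above 50% in the first pass at 4 µM, then a duplicate retest at 5 µM averaging 50% or more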
SENP6 block = SENP6 protease inhibition; Recombinant SENP6 catalytic domain, aminoluciferin luminescence; 330,000 tested, 1.8% active; Q9GZR1; AID 2599; inhibition, % at 10 µM;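 active = inhibition above about 50% at the single tested dose, limit read from the data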
SENP8 block-1 = blocks human SENP8 cleavage of Nedd8 substrate; Q96LD8; recombinant SENP8, Nedd8 substrate fluorescence; inhibition, % at 20 µM; 360,000 tested, 0.64% active; AID 602440; in the data active = inhibition mostly above about 40%, no sharp cut-off; inactive = mostly below about 27%
Target sequence (Q96LD8 whole entry, looked up): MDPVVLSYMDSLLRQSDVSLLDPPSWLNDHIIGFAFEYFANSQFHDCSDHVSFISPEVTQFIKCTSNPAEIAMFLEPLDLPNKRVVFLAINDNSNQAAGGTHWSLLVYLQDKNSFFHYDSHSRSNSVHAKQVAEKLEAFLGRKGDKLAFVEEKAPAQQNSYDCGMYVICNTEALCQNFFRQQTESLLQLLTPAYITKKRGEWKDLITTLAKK
SENP8 block-2 = inhibitors of human SENP8 protease; Q96LD8; AID 2540; purified SENP8, Z-RLRGG-aminoluciferin cleavage, luminescence; 330,000 tested, 1.2% active; inhibition, % at 10 µM; in the data active = inhibition above about 50%
SENP7 inh = SENP7 protease inhibition. inhibition, % at 5 µM. AID 434973. recombinant SENP7, Z-RLRGG-aminoluciferin luminescence, 40 min. Q9BQF6. 330,000 tested, 1.5% active;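 active = inhibition above about 50% at the single test dose, limit read from the data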
Target sequence (Q9BQF6 706-1050 limits assumed): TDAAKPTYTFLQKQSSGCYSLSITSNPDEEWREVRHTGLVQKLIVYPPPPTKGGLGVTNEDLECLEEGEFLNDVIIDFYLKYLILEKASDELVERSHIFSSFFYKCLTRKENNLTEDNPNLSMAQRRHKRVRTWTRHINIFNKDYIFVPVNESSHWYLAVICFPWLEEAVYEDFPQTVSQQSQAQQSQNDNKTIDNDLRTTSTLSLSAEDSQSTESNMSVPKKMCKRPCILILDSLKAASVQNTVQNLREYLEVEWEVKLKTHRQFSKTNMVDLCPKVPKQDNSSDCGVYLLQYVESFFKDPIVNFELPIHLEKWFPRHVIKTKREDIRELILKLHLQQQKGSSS
C8 TRAIL sens = caspase-8 TRAIL sensitization. NB7+C8 cells + TRAIL, ATPlite viability luminescence. inhibition (viability loss, TRAIL sensitization), % at 10 µM. 360,000 tested, 1% active. AID 624354;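 active = compounds causing at least 50% loss of cell viability in the single-dose screen, relative to plate controls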
Numbers stand for hits; n = inactive; x = no result shown; ! = not active in a repeat. In the library only some 3% were active in any assay of this set; here they are far more common.

SMILES | PPC-1+TRAIL kill | SENP6 block | SENP8 block-1 | SENP8 block-2 | SENP7 inh | C8 TRAIL sens
N#Cc1ccsc1NC(=O)c1ccc(Cl)c([N+](=O)[O-])c1 | n | 96.1 | n | 93.9 | 91.5 | n
COc1cc(C(=O)Oc2ccccc2/C=N/NC(=O)c2ccc(C)cc2)cc(OC)c1OC | n | n | n | n | n | 50.1
CC(C)[C@H](NC(=O)[C@H]1N2C(=O)c3ccccc3C2SC1(C)C)C(=O)NCc1ccco1 (stereo not given in full) | x | n | n | n | n | n
O=C(Nc1cc(C(=O)Nc2ccccc2C(=O)O)cc(C(=O)Nc2ccccc2C(=O)O)c1)c1ccccc1 | x | n | n | n | n | n
Cc1sc2nc(SCC(=O)N(C)c3ccccc3)n(C)c(=O)c2c1C | x | n | n | n | n | n
O=c1c2c(nc3cc(-c4ccccc4Cl)[nH]n13)CCS2 | n | 85.5 | n | 76.8 | n | n
COc1ccc(C(C[N+](=O)[O-])C2(c3ccc(OC)c(OC)c3)C(=O)c3ccccc3C2=O)cc1 (stereo not given) | n | x | n | x | x | 53
Cc1ccc(S(=O)(=O)N2CCCc3cc(NC(=O)c4c(F)cccc4F)ccc32)cc1 | x | n | n | n | n | n
NC(=O)c1ccccc1NC(=O)c1cccc(C(=O)Nc2ccccc2C(N)=O)n1 | x | n | n | n | n | n
CCCCNC(=O)C1(C)CCC(=O)N1c1cc(C(C)(C)C)nn1C (stereo not given) | x | x | n | x | x | n
O=C(Nc1cc(Cl)ccc1N1CCOCC1)c1ccc(Br)o1 | x | n | n | n | n | n
O=C(N/N=C/c1ccc2nccnc2c1)c1ccc(Br)cc1 | n | n | n | n | n | n
Cc1[nH]n(-c2ccccc2)c(=O)c1N=Nc1ccc2c(c1)OCO2 | n | n | 46 | n | n | n
COc1ccc(-c2csc(NC(=O)C3CCN(c4ncnc5sc(C)c(C)c45)CC3)n2)cc1OC | x | n | n | n | n | 69
FC(F)(F)c1cc(CCN2CCNC[C@@H]2CC2CCCCC2)cc(C(F)(F)F)c1 | x | n | n | n | n | 67
Cc1ccc(NC(=O)Cn2ncc(Cl)c(Cl)c2=O)cc1S(=O)(=O)N1CCCCC1 | x | n | n | n | n | 79
CCc1ccc(S(=O)(=O)Nc2nnc(N)s2)cc1 | x | n | n | n | n | n
Cn1c(C(=O)NCCc2ccccc2)cc(=O)n(C)c1=O | x | n | n | n | n | n
CN(C)S(=O)(=O)c1ccc(N2CCN(S(=O)(=O)c3ccc(F)cc3)CC2)c(Cl)c1 | n | n | n | n | n | 53
CCN(CC)S(=O)(=O)c1cccc(NC(=O)Nc2cccc(C(F)(F)F)c2)c1 | n | n | n | n | n | 65.3
O=C(N/N=C/c1cccnc1)c1ccc2c(c1)OCO2 | x | n | n | n | n | 49.9
CCCCCCCNC(=O)C1(CC2CC(c3ccc(Cl)cc3)=NO2)CCNCC1 (stereo not given) | x | n | n | n | n | 71
O=C(CCNC(=O)C1CCN(S(=O)(=O)c2ccccc2)CC1)NCc1ccccc1Cl | x | n | n | n | n | n
COCCCNc1ccn2nc(-c3ccccc3)cc2n1 | x | x | n | x | x | 52.6
CC(=O)Nc1ccc(C(=O)COC(=O)C2CC2)c(F)c1 | x | n | n | n | n | n
SMILES | PPC-1+TRAIL kill | SENP6 block | SENP8 block-1 | SENP8 block-2 | SENP7 inh | C8 TRAIL sens
Cc1ccnc(NC(=S)NC(=O)c2ccco2)c1 | n | n | n | n | n | 52.8
CCN(CC)c1ccc(/C=N/NC(=O)c2ccco2)cc1 | n | x | n | x | x | 51.6
CC(C)(C)c1csc(NC(=O)Nc2ccccc2)n1 | n | n | n | n | n | 54.4
CSc1ccc(CNC(=O)Cc2ccc(NC(=O)C3=C(C)OCCS3)cc2)cc1 | x | n | n | n | n | 59
Cc1[nH]n(-c2ccccc2)c(=O)c1N=Nc1ccccc1O | n | n | 40 | n | n | 57
O=C1/C(=C\c2ccc(Br)o2)Cc2ccccc21 | n | 72.8 | n | n | n | n
C#Cc1ccc(NC(=O)C2(C)CCN2C(=O)CC(c2ccccc2)c2ccccc2)cc1 (stereo not given) | x | x | n | x | x | 93
Cn1c(C(=O)Nc2ccc(Cl)cc2)cc2cc(Cl)ccc21 | x | n | n | n | n | n
CCC(C)NC(=O)C1CCC(CNS(=O)(=O)c2ccccc2)CC1 (stereo not given) | x | n | n | n | n | n
c1csc(-c2nc3ccccc3s2)c1 | n | 86 | n | 78 | 80 | n
O=C(CCl)N1c2ccccc2CCc2ccccc21 | x | n | n | n | n | 95.2
CN(C)CCNC(=O)c1cccc(-c2cc(NC=O)c3ncc(-c4cccc(C(F)(F)F)c4)n3c2)c1 | x | x | n | x | x | 79
Nc1c(C(=O)Nc2ccc3c(c2)OCCO3)nnn1Cc1ccc(Br)cc1 | x | n | n | n | n | n
O=C(NC1CCN(c2ncccn2)CC1)c1ccccc1F | x | n | n | n | n | n
CSc1nnc(-c2ccc(C(F)(F)F)nc2C)o1 | n | n | n | n | n | n
O=C(c1cc2c(s1)CCCC2)n1cccn1 | n | 57.7 | n | n | 63.5 | n
CC1CCCCN1S(=O)(=O)c1ccc(C(=O)N(CCCN(C)C)c2nc3ccc(Br)cc3s2)cc1 (stereo not given) | x | n | n | n | n | 55
CC(NC(=O)CCl)c1ccc(Cl)c(Cl)c1 (stereo not given) | n | n | n | n | n | 61.3
COC(=O)c1ccccc1S(=O)(=O)Oc1ccc(-c2ccc(C(=O)O)cc2)cc1 | x | n | n | n | n | n
O=C(Nc1cccnc1)C1Cc2c(-c3ccccc3Oc3ccccc3)ccnc2O1 (stereo not given) | x | x | n | x | x | n
O=C(CNC(=O)c1cc(S(=O)(=O)N2CCCCC2)ccc1N1CCOCC1)Nc1ccc(F)c(F)c1 | x | n | n | n | n | n
Cc1[nH]n(-c2ccccc2)c(=O)c1N=Nc1nccs1 | n | n | 56 | n | n | n
CN(C)CCCNC(=O)c1ccc(-c2nc(-c3ccc(Cl)cc3)cs2)cc1 | n | n | n | n | n | 89.8
COc1ccc(C)cc1NC(=O)CN(Cc1nnc(-c2ccc(Cl)cc2)o1)C1CCCC1 | n | n | n | n | n | 84.7
N#C/C(=C\Nc1ccccc1SC(F)(F)F)c1nc(-c2ccc(Cl)cc2)cs1 | n | n | n | n | n | n
SMILES | PPC-1+TRAIL kill | SENP6 block | SENP8 block-1 | SENP8 block-2 | SENP7 inh | C8 TRAIL sens
Cc1nonc1C(=O)N/N=C/c1cccc(O)c1 | n | 83.6 | n | 86.5 | 92.2 | n
O=C(CNc1ccc(F)cc1)c1ccccc1 | n | 65 | n | n | n | n
CC(/C=C/c1ccccc1)=N/NC(=O)c1cc([N+](=O)[O-])cc([N+](=O)[O-])c1 | n | x | n | x | x | 52
CC(Sc1nnnn1C)C(=O)NC1CCCC1 (stereo not given) | x | n | n | n | n | n
COc1ccc(C2=NS(=O)(=O)N(C)C(C(=O)N3CCOCC3)=C2)cc1OC | x | n | n | n | n | n
CCOc1ccc(S(=O)(=O)/N=C(/Nc2ccc(OC)cc2)c2ccccc2)cc1 | x | n | n | n | n | n
CCOC(=O)c1sc(NC(C)=O)cc1C | n | n | n | n | n | n
COc1ccc(OCC(=O)N/N=C(\C)c2cccs2)cc1 | n | n | n | n | n | n
CC(C)n1cc(/C(N)=N/O)c(=O)n(Cc2ccccc2)c1=O | n | n | n | n | n | n
CCCc1cc(=O)[nH]c(SCC(=O)c2c(N)n(C3CC3)c(=O)[nH]c2=O)n1 | x | n | n | n | n | 85
O=C(c1ccccc1)N1N=C(c2ccccc2O)CC1c1ccccc1 (stereo not given) | x | n | n | n | n | n

Bioassay records deposited in PubChem BioAssay by Sanford-Burnham Center for Chemical Genomics.
